Laboratory results from PubChem BioAssay (NCI).
This is part of a sample that, as a whole, favours compounds with a hit. Of some 79,000 tested, about 15% had one in any assay. A number with no mark means an inactive call. Active and inactive are the calls of the source. No stated cut-off is given here; in the data, active means growth inhibition above about 70%; inactive means the rest. Where a SMILES comes first, the peptide text is derived from it. The star is where a group is joined. Trt = c1ccc(C(c2ccccc2)(c2ccccc2)*)cc1; OtBu = CC(C)(C)O*

Assays:
[1] = NCI Yeast Anticancer Drug Screen. Data for the rad50 strain (AID 155);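 further: 0% = growth of vehicle-only cultures of the same strain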; conditions: S. cerevisiae rad50 strain growth inhibition, hits give high values
How it was run: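 Inhibition values express reduced yeast growth in compound-treated cultures relative to vehicle-treated controls.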

[2] = NCI Yeast Anticancer Drug Screen. Data for the mec2-1 strain (AID 157); conditions: S. cerevisiae mec2-1 strain, hits give high values
How it was run: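 Readout is yeast growth inhibition, normalised to vehicle-treated controls, in the mec2-1 strain exposed to compound.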

[3] = NCI Yeast Anticancer Drug Screen. Data for the sgs1 mgt1 strain (AID 161);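 further: 0% = growth of cultures given vehicle only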; conditions: S. cerevisiae sgs1 mgt1 strain, hits give high values
How it was run: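 Compounds are added to genetically altered yeast, and growth is compared with cultures given vehicle alone to give percent inhibition.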

[4] = NCI Yeast Anticancer Drug Screen. Data for the cln2 rad14 strain (AID 165);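 further: 0% = growth equal to vehicle treated cultures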; conditions: S. cerevisiae cln2 rad14 strain, hits give high values
How it was run: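 Relative to vehicle controls, growth inhibition of compound-treated cln2 rad14 yeast was recorded.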

[5] = NCI Yeast Anticancer Drug Screen. Data for the bub3 strain (AID 167); conditions: S. cerevisiae bub3 mutant strain, hits give high values
How it was run: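 Steps: expose the mutant yeast strain to compound; grow alongside vehicle-treated cultures; measure growth; express inhibition against the vehicle cultures.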

[6] = NCI Yeast Anticancer Drug Screen. Data for the mlh1 rad18 strain (AID 175); conditions: S. cerevisiae mlh1 rad18 strain growth inhibition, hits give high values
How it was run: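 Test agents were incubated with a yeast strain of defined genotype (DNA damage repair defect). Inhibition of growth was derived by comparison with vehicle-exposed cultures.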

[7] = at 5.0 µM (retest, dose inferred, filed as 0.5)
[8] = at 50.0 µM (retest, dose inferred, filed as 5.0)

SMILES	growth inhibition [1, 7]	growth inhibition [1, 8]	growth inhibition ([1]; at 50.0 µM)	growth inhibition [2, 7]	growth inhibition [2, 8]	growth inhibition ([2]; at 50.0 µM)	growth inhibition [3, 7]	growth inhibition [3, 8]	growth inhibition ([3]; at 50.0 µM)	growth inhibition [4, 7]	growth inhibition [4, 8]	growth inhibition ([4]; at 50.0 µM)	growth inhibition [5, 7]	growth inhibition [5, 8]	growth inhibition ([5]; at 50.0 µM)	growth inhibition [6, 7]	growth inhibition [6, 8]	growth inhibition ([6]; at 50.0 µM)
Oc1cccc(NCSc2ccc(Cl)cc2)c1	-4%	95% (active)	93.3% (active)	-3%	95% (active)	95.2% (active)	-9%	95% (active)	96.2% (active)	-5%	91% (active)	92.5% (active)	-3%	93% (active)	94.1% (active)	-1%	91% (active)	94% (active)
COc1ccc(/C=N/n2c(C)nc3c(sc(=S)n3-c3ccccc3)c2=O)cc1	3%	-12%	13.6%	-3%	-6%	46.8%	3%	23%	11.4%	-15%	4%	8.15%	12%	29%	47.4%	22%	-12%	10.8%
O=C1CCC(Cc2ccc(Cl)cc2Cl)C(=O)N1 (configuration not stated)	-8%	3%	-7.6%	-3%	-6%	6.15%	45%	95% (active)	92.8% (active)	-4%	-2%	-68.7%	-4%	0%	-47.7%	-5%	3%	-7%
CC(C)(c1ccc(OC#N)cc1)c1ccc(OC#N)cc1	21%	78% (active)	66%	-23%	87% (active)	53.4%	4%	40%	79.5% (active)	23%	88% (active)	61.4%	1%	95% (active)	25%	-14%	59%	47%
CSc1cc(Cl)c(C)cc1S(=O)(=O)NC(=O)Nc1ccc(Cl)cc1	25%	97% (active)	99.1% (active)	34%	99% (active)	99% (active)	24%	97% (active)	99.5% (active)	45%	97% (active)	98.7% (active)	35%	98% (active)	98.5% (active)	29%	99% (active)	99.3% (active)
CC(C)(C)OC(=O)CNC(=O)C(Cc1ccccc1)NC(=O)C(N)CSC(c1ccccc1)(c1ccccc1)c1ccccc1 (stereo not drawn) (H-Cys(Trt)-Phe-Gly-OtBu; configuration not given here)	-3%	16%	59.2%	-5%	53%	82.2% (active)	0%	41%	76.5% (active)	-5%	48%	41.3%	1%	34%	17.9%	-3%	45%	73.3% (active)
CCCCCCCCCCCCNC(=O)c1cc[n+](Cc2ccc(Cl)c(Cl)c2)cc1	99% (active)	98% (active)	99.3% (active)	100% (active)	97% (active)	99.2% (active)	100% (active)	98% (active)	99.1% (active)	88% (active)	98% (active)	97.8% (active)	98% (active)	98% (active)	98.8% (active)	99% (active)	99% (active)	99% (active)
CC(CN1CCCCCCC1)C(c1ccccc1)c1ccccc1 (configuration not stated)	2%	81% (active)	66.3%	-3%	76% (active)	61.8%	7%	98% (active)	94.1% (active)	-5%	73% (active)	96.2% (active)	-2%	87% (active)	98.5% (active)	-3%	89% (active)	86.5% (active)
CC(=O)Nc1ccc(N=C2c3ccccc3-c3ccc(NC(C)=O)cc32)cc1	2%	64%	98.4% (active)	0%	52%	77.3% (active)	-2%	57%	98.5% (active)	3%	28%	43.4%	-1%	53%	87.8% (active)	-5%	59%	98.2% (active)
O=C1C=CC(=O)N1c1ccccc1 (tested in a mixture with another compound)	0%	20%	91% (active)	-1%	32%	92.8% (active)	0%	39%	94.4% (active)	-3%	34%	93.8% (active)	-15%	77% (active)	95.2% (active)	-1%	22%	77.2% (active)
COC(=O)/C=C(\Cl)C(=O)OC	8%	84% (active)	99.3% (active)	16%	99% (active)	99.7% (active)	5%	98% (active)	99.5% (active)	19%	99% (active)	97.5% (active)	19%	97% (active)	99.5% (active)	7%	98% (active)	99.2% (active)
CC12CCc3ccccc3C1=Nc1ccccc12 (configuration not stated)	-3%	78% (active)	78.7% (active)	2%	89% (active)	73.2% (active)	8%	82% (active)	58.2%	-12%	-20%	-11.1%	12%	90% (active)	88.7% (active)	-3%	72% (active)	55.5%
CCCCCCCCCCCCCCCC(=O)N1CCOCC1	-4%	94% (active)	31.4%	-5%	97% (active)	31.8%	-4%	98% (active)	-13.7%	1%	62%	-64.8%	-8%	98% (active)	21.2%	17%	93% (active)	28.1%
Clc1cc(Cl)c2cc3cccc[n+]3cc2c1Cl	0%	19%	90.2% (active)	-11%	33%	93.5% (active)	2%	-18%	79.2% (active)	4%	31%	54.2%	-12%	49%	87.8% (active)	-14%	55%	96.1% (active)
COc1c(OC)c(C2(O)C(=O)N(C)c3ccccc32)c(OC)c(OC)c1C1(O)C(=O)N(C)c2ccccc21 (configuration not stated)	-1%	2%	7.2%	-2%	12%	3.9%	-3%	1%	-4.9%	-10%	-2%	-0.05%	-3%	-2%	4.85%	-1%	22%	7.15%
COC(=O)c1ccccc1C=C(c1ccc([N+](=O)[O-])cc1)c1ccc([N+](=O)[O-])cc1	4%	94% (active)	93.2% (active)	-2%	99% (active)	95.8% (active)	4%	98% (active)	96.5% (active)	-11%	97% (active)	95.1% (active)	-2%	98% (active)	94.6% (active)	28%	97% (active)	96% (active)
CC1(C)CC(O)C(O)C1 (configuration not stated)	-2%	-2%	-4%	2%	0%	7.25%	0%	-1%	12.6%	-2%	-13%	67.5%	2%	11%	-1.7%	-1%	-4%	-5.6%
CCc1cccc(CC)c1NC(=O)C1=C(C)NC(C)=C(C(=O)Nc2c(CC)cccc2CC)C1c1ccc2c(c1)OCO2	54%	54%	91.9% (active)	45%	45%	92.5% (active)	45%	45%	93.2% (active)	26%	26%	91.3% (active)	39%	39%	89.2% (active)	43%	43%	87.5% (active)
O=C(NCCN1CCCC1)c1cn2c(ccc3sc4ccccc4c(=O)c32)n1	29%	89% (active)	66%	21%	71% (active)	49.6%	19%	77% (active)	46%	19%	54%	37.2%	20%	76% (active)	25.9%	26%	81% (active)	20.4%
